High-throughput results from PubChem.
FLuc counter: qHTS profiling assay for firefly luciferase inhibitor/activator using purifed enzyme and Km concentrations of substrates (counterscreen for miR-21 project); Luciferin 4-monooxygenase (Photinus pyralis), P08659; purified FLuc, Km substrates, luminescence inhibition; Potency, µM (series often up to 57.5 µM), inactives show at the highest dose activity change, negative = inhibition, most hits filed as inhibitors; 360,000 compounds, 6.9% hits; AID 588342, 2011;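 note: plate controls were vehicle for no effect and reference inhibitor for full effect; nearly all actives have a fitted effect of over 55% in size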
Target sequence (P08659 whole entry, looked up): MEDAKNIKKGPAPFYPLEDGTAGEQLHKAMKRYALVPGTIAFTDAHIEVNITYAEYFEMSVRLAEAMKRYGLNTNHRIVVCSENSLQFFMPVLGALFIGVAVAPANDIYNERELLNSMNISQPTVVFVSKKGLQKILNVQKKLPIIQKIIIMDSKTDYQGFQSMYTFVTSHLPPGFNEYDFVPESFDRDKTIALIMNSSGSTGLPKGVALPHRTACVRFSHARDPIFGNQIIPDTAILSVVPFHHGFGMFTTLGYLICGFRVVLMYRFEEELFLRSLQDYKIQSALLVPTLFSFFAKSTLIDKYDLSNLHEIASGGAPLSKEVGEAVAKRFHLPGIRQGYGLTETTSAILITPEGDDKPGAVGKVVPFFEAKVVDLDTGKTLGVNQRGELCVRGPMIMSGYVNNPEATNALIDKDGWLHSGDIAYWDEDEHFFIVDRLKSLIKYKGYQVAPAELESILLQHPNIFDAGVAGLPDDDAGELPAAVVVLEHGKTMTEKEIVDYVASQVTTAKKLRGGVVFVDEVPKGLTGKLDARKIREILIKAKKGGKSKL
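Purified P. pyralis luciferase, 10 nM final, with Km-level 10 uM D-luciferin and 10 uM ATP in 50 mM Tris acetate pH 7.5, 10 mM Mg acetate, 0.01% Tween-20, 0.05% BSA; 6-point qHTS titration about 60 µM downward; luminescence read.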
NPC1 prom act: qHTS Assay for NPC1 Promoter Activators; Huh7 NPC1 promoter luciferase reporter, 24 h; Potency, µM (top dose mostly 9.22 µM), for inactives: at the top dose activation, most hits filed as activators; 320,000 compounds, 2.4% hits; AID 485313, 2010; note: % of control where 0% means no effect; nearly all actives have a fitted effect of over 60% in size
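Compounds in DMSO were transferred onto Huh7 NPC1-luciferase reporter cells pre-incubated 2 h; after 24 h at 37 °C, Amplite reagent was dispensed and luminescence recorded 10 min later.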
Luc counter: Counterscreen for Luciferase (Kinase-Glo TM) Inhibition | Kinase-Glo luciferase, ATP luminescence, 8 min | 200,000 compounds, 0.28% hits | Potency, µM (top dose mostly 38.3 µM), for the others: top-dose activity change, negative = inhibition, actives largely listed as inhibitors; note: % is set by controls: 0 for no effect and ±100 for the full control effect; nearly all actives have a fitted effect of over 60% in size
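Recombinant Kinase-Glo luciferase, 10 uM ATP (linear range), luciferin; imidazole pH 7.2 / KCl / MgCl2 / Tween / BSA buffer; 8 min RT; luminescence.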
SMN2 splice enh: qHTS Assay for Enhancers of SMN2 Splice Variant Expression | HEK293 SMN2-luciferase splicing reporter, luminescence, 30-36 h | Potency, µM (top dose mostly 46.1 µM), for inactives: at the highest dose activity change, positive = activation, hits mostly activators | 210,000 compounds, 2.8% hits; note: % of control where 0% means no effect; nearly all actives have a fitted effect of over 55% in size
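qHTS luciferase splicing reporter: luminescence rises when SMN2 exon 7 is included in transfected HEK293 cells. Compound exposure lasted 30-36 h at 37C, with 4.5 mM final sodium butyrate as control, followed by a ONE-Glo read.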
Rab9 prom act: qHTS Assay for Rab9 Promoter Activators; Huh7 Rab9 promoter-luciferase reporter, luminescence, 24 h; AID 485297, 2010; 320,000 compounds, 2.8% hits; Potency, µM (doses to about 9.22 µM), without a hit: at the highest dose activation, negative = inhibition, usual class: activators; note: % of control where 0% means no effect; nearly all actives have a fitted effect of over 60% in size
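Promoter activation is measured as luciferase luminescence in Huh7 cells stably transfected with a Rab9 promoter–luciferase construct, following 24 h compound exposure at 37 °C and 10 min reagent incubation at ambient temperature.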
ELG1 genotoxic: qHTS screen for small molecules that induce genotoxicity in human embryonic kidney (HEK293T) cells expressing luciferase-tagged ELG1; 330,000 compounds, 1.3% hits; HEK293T ELG1-luciferase reporter, luminescence, 16 h; AID 504466, 2011; Potency, µM (titrated, usually from 46 µM), inactives show at the highest dose activity change, positive = activation, most hits filed as activators; note: % of control where 0% means no effect; nearly all actives have a fitted effect of over 60% in size
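Reporter readout depends on ELG1 protein level, which increases with genetic stress. After 16 hr compound exposure at 37 °C, luciferase activity was quantified using ONE-Glo.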
Numbers without * were called inactive; [ ] = dose if it differs, or a comment. An excerpt weighted towards active compounds, which were near 7.3% of everything screened. Calls come from the whole dose curve; as a rule, active = well fitted curve in the direction sought with a large enough effect; inconclusive = small, poorly fitted or top-dose-only effect, or another doubt; inactive = no such curve, though single readings can be large; an effect the other way counts as inactive or inconclusive. Potency is the fitted concentration of half-maximal effect.

Results for CC(=O)Nc1nonc1-c1nnc(SCc2ccccc2F)n1C ?
FLuc counter: 1.0%

How did CN(CCC#N)C(=O)COC(=O)c1c2c(nc3ccccc13)/C(=C/c1ccco1)CC2 do in these assays?
FLuc counter: 10.7µM*; NPC1 prom act: inconclusive; Luc counter: -11.8%; SMN2 splice enh: 22.4µM*; Rab9 prom act: inconclusive; ELG1 genotoxic: 7.8%

How did CCC(C)C(=O)Nc1nnc(-c2cccs2)s1 (stereo not drawn) do in these assays?
FLuc counter: inconclusive; NPC1 prom act: inconclusive; Luc counter: 1.9%; SMN2 splice enh: 5.8%; Rab9 prom act: 3.55µM*; ELG1 genotoxic: inconclusive

What do the screens show for `O=C1C2C3C=CC(C4CC34)C2C(=O)N1c1ccc2c(c1)OCO2` (stereo not drawn)?
FLuc counter: 21.3µM*; NPC1 prom act: 6.8%; Luc counter: 0.3%; SMN2 splice enh: -20.4%; Rab9 prom act: 4.8%; ELG1 genotoxic: 0.2%

How did O=C(c1cc(C(F)(F)F)cc(C(F)(F)F)c1)N1CCC[C@@]2(CCN(Cc3ccccc3)C2)C1 do in these assays?
Luc counter: -1.7%; SMN2 splice enh: -2.4%

Results for COc1ccc(/C=C2/C(=O)N(c3c(F)c(F)c(F)c(F)c3F)N=C2C)cc1 ?
FLuc counter: inconclusive; NPC1 prom act: 1.9%; Rab9 prom act: -2.0%; ELG1 genotoxic: 13.5%

What do the screens show for `Cc1oc2c(c(C)cc3oc(=O)c(CC(=O)NCCc4ccccc4F)c(C)c32)c1C`?
FLuc counter: -6.6%; SMN2 splice enh: 2.3%

What do the screens show for `Cc1cccc(N2CCN(c3nc4ccc(C(=O)c5ccccc5)cc4n4cnnc34)CC2C)c1` (stereo not drawn)?
FLuc counter: -2.6%

What do the screens show for `CCc1ccccc1NC(=O)NC1CCCCC1`?
FLuc counter: 2.6%; NPC1 prom act: 7.9%; Luc counter: -0.2%; SMN2 splice enh: 15.8%; Rab9 prom act: 11.3%; ELG1 genotoxic: -3.2%

What do the screens show for `CC(=O)Nc1ccc(/C=C/c2nc3ccccc3o2)cc1`?
FLuc counter: 4.78µM*; NPC1 prom act: 2.24µM*; Rab9 prom act: 0.447µM*; ELG1 genotoxic: inconclusive

How did CC(/C=N/NC(=O)NC1CCCCC1)=C\c1ccccc1 do in these assays?
FLuc counter: inconclusive; NPC1 prom act: 13.7%; Luc counter: -2.1%; SMN2 splice enh: 24.0%; Rab9 prom act: 17.6%; ELG1 genotoxic: 10.5%

What do the screens show for `O=C(O)[C@H]1CCCC[C@@H]1c1c2ccc(=O)c(O)c-2oc2c(O)c(O)ccc12`?
Luc counter: -4.4%[7.66 µM]; SMN2 splice enh: -2.2%[9.22 µM]

What do the screens show for `COc1cc2cc(C#N)c(SCC(=O)N3CCOCC3)nc2cc1OC`?
FLuc counter: -1.3%; NPC1 prom act: 14.4%; Luc counter: 1.4%; SMN2 splice enh: 12.6µM*; Rab9 prom act: 4.4%; ELG1 genotoxic: 8.6%

Results for Cc1ccc2nc(-c3cccc(S(=O)(=O)N(C)C)c3)cn2c1 ?
FLuc counter: inconclusive; NPC1 prom act: inconclusive; Luc counter: -13.1%; SMN2 splice enh: 16.3%; Rab9 prom act: 3.16µM*; ELG1 genotoxic: 12.3%

What do the screens show for `Cc1ccccc1NC(=O)N1CCc2ccccc2C1`?
FLuc counter: inconclusive; NPC1 prom act: 18.8%; Luc counter: -1.5%; SMN2 splice enh: inconclusive; Rab9 prom act: 26.5%; ELG1 genotoxic: inconclusive

Results for COc1ccc(CCNC(=O)Cn2nnc(C(=O)Nc3ccc(Br)cc3)c2N)cc1OC ?
FLuc counter: 9.53µM*; NPC1 prom act: -1.2%; Rab9 prom act: -6.7%; ELG1 genotoxic: -3.0%

How did Cc1ccc(OCCCCn2cnc3ccccc32)c(C)c1 do in these assays?
FLuc counter: 10.7µM*; NPC1 prom act: 1.8%; Luc counter: -2.3%; SMN2 splice enh: -75.7%; Rab9 prom act: -1.5%; ELG1 genotoxic: 4.1%

Results for CC(=O)c1ccc(Nc2cc(C)nc3nc(Cc4ccc(Cl)cc4)nn23)cc1 ?
FLuc counter: -0.7%; SMN2 splice enh: -8.1%

What do the screens show for `CCN(CC)c1ccc(NC(=O)COC(=O)c2cccs2)cc1`?
FLuc counter: 12µM*; NPC1 prom act: -0.7%; Luc counter: -9.1%; SMN2 splice enh: -3.5%; Rab9 prom act: 1.8%; ELG1 genotoxic: -0.6%

How did Cc1cc(C)c(C#N)c(Sc2ccccc2N)n1 do in these assays?
FLuc counter: 15.1µM*; NPC1 prom act: 2.8%; Luc counter: 2.5%; SMN2 splice enh: -1.5%; Rab9 prom act: 2.2%; ELG1 genotoxic: inconclusive

How did CC1=Nc2cc(C(=O)NCCc3ccc(Cl)cc3)ccc2Sc2c(C)ccc(C)c21 do in these assays?
FLuc counter: -3.4%; SMN2 splice enh: -46.2%

What do the screens show for `COc1nc(-c2ccccc2)nnc1-c1ccccc1`?
FLuc counter: 5.36µM*; NPC1 prom act: inconclusive; Luc counter: -2.3%; SMN2 splice enh: 12.6µM*; Rab9 prom act: 3.16µM*; ELG1 genotoxic: 8.2µM*

How did O=C1c2ccccc2NC(c2ccc(Br)o2)N1O (stereo not drawn) do in these assays?
FLuc counter: -29.7%; NPC1 prom act: 19.7%; Rab9 prom act: 16.6%; ELG1 genotoxic: 11.5%

How did COc1ccc(-n2c(SCC(=O)NCc3ccccc3)nc3c([nH]c4ccccc43)c2=O)cc1 do in these assays?
FLuc counter: -1.2%

Results for Cc1ccc(/C=N/NC(=O)c2ccco2)cc1 ?
FLuc counter: 3.79µM*; NPC1 prom act: 1.78µM*; Rab9 prom act: 1.41µM*; ELG1 genotoxic: inconclusive

What do the screens show for `CCOC(=O)c1c(C)nc(C)c(C(=O)OCC)c1-c1cccc(N)c1`?
FLuc counter: -2.2%; NPC1 prom act: -9.7%; Luc counter: 2.5%; SMN2 splice enh: 22.4µM*; Rab9 prom act: -0.8%; ELG1 genotoxic: -7.5%

Results for Oc1ccc(Cc2nccc3cc(O)c(O)cc23)cc1O ?
Luc counter: -2.9%[7.66 µM]; SMN2 splice enh: -7.2%[9.22 µM]

Results for Cc1ccccc1/C=C\c1nc2ccccc2c(=O)[nH]1 ?
FLuc counter: 1.9µM*; NPC1 prom act: inconclusive; Luc counter: -7.0%; SMN2 splice enh: 10µM*; Rab9 prom act: 0.562µM*; ELG1 genotoxic: 18.3µM*

What do the screens show for `Cc1ccc(NC(=O)C2=C(O)c3ccccc3N(C)S2(=O)=O)cc1`?
FLuc counter: 15.1µM*; NPC1 prom act: 0.4%; Luc counter: 6.7%; SMN2 splice enh: 17.0%; Rab9 prom act: 2.7%; ELG1 genotoxic: -0.2%

What do the screens show for `COc1ccc(NC(=S)NC(=O)/C=C/c2ccccc2)cc1`?
FLuc counter: 6.6%; NPC1 prom act: 0.5%; Rab9 prom act: 11.3%; ELG1 genotoxic: -0.4%
